# ALOX12 inh – ALOX12 (human) lipoxygenase inhibition; purified 12hLO, xylenol orange hydroperoxide absorbance; Potency, µM (doses to about 108 µM), hits mostly inhibitors; 1.1% of 580,000 active; AID 1671190
# Target sequence (P18054 whole entry, looked up): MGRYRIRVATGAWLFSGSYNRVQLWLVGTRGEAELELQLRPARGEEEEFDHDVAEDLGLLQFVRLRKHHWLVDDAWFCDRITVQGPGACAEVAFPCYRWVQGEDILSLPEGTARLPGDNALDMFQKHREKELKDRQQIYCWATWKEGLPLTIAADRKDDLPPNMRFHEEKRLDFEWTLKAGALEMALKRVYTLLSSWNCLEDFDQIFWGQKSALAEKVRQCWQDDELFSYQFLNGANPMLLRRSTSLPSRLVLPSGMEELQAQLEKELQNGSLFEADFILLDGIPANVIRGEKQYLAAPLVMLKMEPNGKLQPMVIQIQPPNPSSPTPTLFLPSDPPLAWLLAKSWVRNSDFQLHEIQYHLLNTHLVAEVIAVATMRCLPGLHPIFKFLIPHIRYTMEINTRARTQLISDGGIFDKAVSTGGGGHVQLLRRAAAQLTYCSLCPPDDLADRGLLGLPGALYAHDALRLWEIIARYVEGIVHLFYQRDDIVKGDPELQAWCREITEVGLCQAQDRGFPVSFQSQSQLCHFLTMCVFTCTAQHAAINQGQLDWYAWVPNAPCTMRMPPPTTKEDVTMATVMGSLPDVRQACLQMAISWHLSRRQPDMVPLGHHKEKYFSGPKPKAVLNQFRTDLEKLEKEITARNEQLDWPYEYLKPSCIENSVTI
#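 Purified human 12hLO (150 nM final) in 25 mM Hepes, 0.01% Triton X-100, pH 7.0 was preincubated 15 min at room temperature with compound. Then 40 uM arachidonic acid was added, 30 min. Hydroperoxide was read by Fe-XO absorbance ratio 573/405 nm.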
# HT1080 IDH1KD tx – HT-1080 IDH1 knockdown cell toxicity (counter line) | HT-1080 IDH1 knockdown viability, ATP luminescence, 48 h | Potency, µM (doses to about 46.1 µM), most hits filed as cytotoxic | 2% of 360,000 active | AID 686971
#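 Luminescent ATP read-out (CellTiter-Glo, 10 min at room temperature) after 48 h compound exposure at 37 °C gave viability of IDH1-knockdown HT-1080 cells. Activity was normalised to DMSO and cell-free wells, then fitted as concentration-response curves.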
# HT1080-NT tox – kills 2HG-producing HT-1080-NT fibrosarcoma cells; Potency, µM (series often up to 46.1 µM), actives largely listed as cytotoxic; HT-1080-NT fibrosarcoma viability, CellTiter-Glo ATP luminescence, 48 h; AID 686970; 1.6% of 360,000 active;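 also: NT is the 2HG producing partner of a matched IDH1 knockdown line; nearly all actives have a fitted effect of over 55% in size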
#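 HT-1080-NT; 750 cells/well; 5% FBS RPMI; 48 h compound, 37 degrees C; CellTiter-Glo luminescence; curve fitting and curve-class assignment.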
# IL-1B inflam inh – inflammasome signaling inhibition, IL-1 beta readout; THP-1 LPS/ATP IL-1B secretion, AlphaLISA, 16 h; hits give low values; activity change, % at 57.5 µM; 4.7% of 360,000 active; in the data active = activity change below about -50%; inconclusive = mostly about -30% to -49%
#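 THP-1 cells pretreated 1 hr with compounds (up to 57.5 uM final), then stimulated with LPS (250 ng/mL final) plus ATP (1.25 mM final); secreted IL-1B measured by AlphaLISA after 16 hr, decreased signal indicating inhibition.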
# DT40 TDP1 no CPT – qHTS for Inhibitors of human tyrosyl-DNA phosphodiesterase 1 (TDP1): qHTS in cells in absence of CPT; DT40 Tdp1-/- hTDP1 cells, no CPT, ATP luminescence, 48 h; Potency, µM (highest dose often 46.2 µM), hits mostly inhibitors; 15% of 420,000 active; also: nearly all actives have a fitted effect of over 55% in size
#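 No-CPT arm: Tdp1-/-;hTDP1 DT40 cells (400/well) plus compounds, incubated ≥48 hr at 37 °C. Readout CellTiter-Glo luminescence.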
# TDP1 cell CPT – growth inhibition of DT40 Tdp1-/-;hTDP1 cells with camptothecin (screen for TDP1 inhibitors); chicken DT40 Tdp1-/-;hTDP1 cells + 20 nM CPT, ATP luminescence, 48 h; 12% of 420,000 active; Potency, µM (doses to about 46.2 µM), most hits filed as inhibitors; AID 686979; also: nearly all actives have a fitted effect of over 55% in size
#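 Cell growth measured by CellTiter-Glo luminescence after a minimum 48 h, 37 C compound exposure with 20 nM CPT in Tdp1-knockout DT40 cells stably expressing hTDP1, seeded 400/well; qHTS titration format.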
# Numbers stand for hits; 0 = inactive; ? = inconclusive; - = no result shown; [ ] = dose if it differs, or a comment. This is one part of a sample in which hits are shown more often than they occur. Unless noted, calls follow the shape of the dose curve; as a rule, active = well fitted curve in the direction sought with a large enough effect; inconclusive = small, poorly fitted or top-dose-only effect, or another doubt; inactive = no such curve, though single readings can be large; an effect the other way counts as inactive or inconclusive.
SMILES,ALOX12 inh,HT1080 IDH1KD tx,HT1080-NT tox,IL-1B inflam inh,DT40 TDP1 no CPT,TDP1 cell CPT
O=C(CSc1nnc2[nH]c(=O)c(Cc3ccccc3)nn12)Nc1cccc(Cl)c1,25µM,-,-,-,-,-
CCN1C(=NCCOC)N[C@@H](c2cccc(C(F)(F)F)c2)C(C(=O)OC)=C1C,?,0,0,?,18µM,21µM
N#Cc1cccc(Nc2c3c(nc4ccccc24)CCC3)c1,0,?,0,-59,?,?
COc1cc2c(cc1OC)C(C[C@H]1CN(C(=O)Nc3ccc(Cl)cc3)CC[C@H]1CC(=O)O)=NCC2,0,-,-,-,-,-
CCN1C(=O)[C@H]2[C@@H](c3ccc(-c4ccc(OC)cc4)c(OC)c3)N[C@@](CC(C)C)(C(=O)OC)[C@H]2C1=O,0,0,0,0,?,?
COc1ccc(NC(=O)Cn2c(=O)n(Cc3ccccc3)c(=O)c3sc4ccccc4c32)cc1,0,-,-,-,13µM,0
CS(=O)(=O)N1CCC(CC(=O)NCCCN2CCc3ccccc3C2)C1 (stereo not drawn),0,-,-,-,-,-
Cc1ccc2c(c1)CCCN2CC(=O)Nc1cc(S(=O)(=O)N2CCCC2)ccc1Cl,?,0,0,0,15µM,21µM
Cn1c(=O)c2c(ncn2CC(O)COCc2ccccc2)n(C)c1=O (stereo not drawn),0,-,-,-,-,-
COC(=O)C[C@H]1c2cc(C(F)(F)F)ccc2S(=O)(=O)N1C1CCCCC1,0,0,0,0,?,?
O=C(Oc1ccc(-c2cnc3ccccc3n2)cc1)c1ccc(Cl)c([N+](=O)[O-])c1,0,0,0,0,?,0
CCOc1cc(C=C(C(=O)OC)C(=O)OC)ccc1OCc1ccc([N+](=O)[O-])cc1,0,7.3µM,5.8µM,-118,12µM,6.5µM
CCCNC(=O)c1nn2c(C(F)(F)F)cc(-c3ccccc3)nc2c1Cl,0,0,?,0,?,?
COCCN1CCN(c2nc(-c3cccs3)nc3scc(-c4ccccc4)c23)CC1,0,-,-,-,-,-
Cc1c(C(=O)N2CCN(C)CC2)oc2ccc(Br)cc12,0,0,0,?,0,0
CCCC(=O)O,-,-,-,-,0,0
O=C(Nc1ccc(Cn2cccn2)cc1)c1ccc(COc2ccccc2Br)cc1,0,?,?,-60,15µM,13µM
N#Cc1ccc(C(=O)N2CCCCCCNC(=O)[C@@H]3C[C@@H](c4nc(-c5cccnc5)no4)C[C@@H]32)cc1,0,-,-,-,-,-
C[C@H](O)[C@@H]1C(=O)N2CCc3c([nH]c4ccccc34)[C@@H]2C[C@@H]1N(C)C(=O)Nc1ccccc1,0,0,0,0,?,0
COc1ccc([N+](=O)[O-])cc1-c1[nH]c(-c2ccc(C(=O)O)cc2)nc1-c1ccccc1,0,0,0,0,0,0
COc1cc2ccccc2cc1C(=O)Nc1cccc(-c2nc3cc(C)c(C)cc3o2)c1,0,-,-,-,15µM,?
COCCNC(=O)c1ccc(OC2CCN(C(C)CCSC)CC2)c(Cl)c1 (stereo not drawn),0,-,-,-,-,-
O=C(COc1ccccc1F)N1CCCc2ccccc21,0,0,0,0,0,0
O=C(NCc1ccc(F)cc1F)[C@@H]1CCCN1C(=O)[C@@H]1CCCN1C(=O)c1ccccc1,0,0,0,-95,0,0
CC1=C[C@@H](CNC(=O)[C@@H]2CCCC[C@@H]2C(=O)O)[C@H](C(C)C)C[C@H]1Cc1nc2ccccc2[nH]1,0,-,-,-,-,-
SMILES,ALOX12 inh,HT1080 IDH1KD tx,HT1080-NT tox,IL-1B inflam inh,DT40 TDP1 no CPT,TDP1 cell CPT
CCCN1C(=O)c2ccccc2NC1c1ccc(Br)cc1 (stereo not drawn),0,0,?,-51.4,?,0
CN(C)CC1CCCCC1OC(=O)/C=C/c1ccc(Cl)cc1Cl (stereo not drawn),0,0,0,-79,?,?
CC(=O)N1CCC(NC[C@H]2COCc3nc4cc(C)ccc4n32)CC1,0,-,-,-,-,-
COc1ccc(OC)c(CCNc2ncnc3onc(C)c23)c1,0,-,-,-,5.2µM,7.3µM
CCOC(=O)Cc1c(C)nc2cc(-c3ccc(Cl)cc3)[nH]n2c1=O,0,0,0,0,0,0
Clc1ccc(-c2cc3ccccn3c2)cc1,3.98µM,-,-,-,-,-
CCn1cc(S(=O)(=O)N2CCN(c3ccc(C(C)=O)cc3)CC2)cn1,0,-,-,-,-,-
CCOc1ccc(OCC)c(NC(=O)CN2CCC(NC(=O)c3cccc(F)c3)CC2)c1,0,0,0,0,16µM,23µM
CC(=O)NC1CC2(CCN(C(=O)Cc3c(C)noc3C)CC2)Oc2ccccc21 (stereo not drawn),0[6.33 µM],-,-,-,-,-
CC1(Cc2ccccc2Cl)C(=O)Nc2ccc(OC(F)(F)F)cc21 (stereo not drawn),?,29.1µM,?,0,?,23.1µM
O=C(c1ccc2c(c1)CCN2S(=O)(=O)c1ccc(Cl)cc1)N1CCN(c2ccccc2)CC1,0,-,-,-,21µM,12µM
Cc1cc(/C=N/n2cnnc2)c(C)n1-c1ccc(OCc2ccccc2F)cc1,0,?,?,-84.5,13µM,20.6µM
COc1ccc(OC)c(N=Nc2c(O)c3ccccc3[nH]c2=O)c1,0,?,0,0,18µM,15µM
CC1(C)OC(c2ccccc2O)OC1(C)C,0,-,-,-,-,-
CCOc1cccc(CN2CC[C@@](C)(O)[C@H](N3CCCC3)C2)c1,0,-,-,-,-,-
COC(=O)CC1C(=O)NCCN1S(=O)(=O)c1ccc(Cl)cc1 (stereo not drawn),0,-,-,-,-,-
O=C(NC1CCCC1)c1sc(=S)n2c1[nH]c(=O)c1ccccc12,?,0,0,-85,?,21µM
COCCCn1c(C)cc(C(=O)CN2c3cccc4cccc(c34)S2(=O)=O)c1C,0,0,0,?,16µM,29µM
O=C(Nc1cccc(-c2csc(Nc3ccccc3)n2)c1)c1ccccc1,0,0,0,-61.2,20.6µM,?
CCN1CCN(CC(=O)Nc2sc3c(c2C#N)CCC(C)C3)CC1 (stereo not drawn),0,?,18µM,0,18µM,?
Cc1ccc(-c2nc3c4ccccc4ccn3c2Cc2ccsc2)cc1,0,0,0,0,?,16µM
CCc1cccc(C)c1Nc1nn2c(=O)c3ccccc3nc2s1,?,-,-,-,23.1µM,11.6µM
O=C(Nc1ccc(-c2csnn2)cc1)C(Cl)(Cl)Cl,0,0,0,?,7.31µM,16.4µM
Cn1cnnc1CC1CCN(C(=O)Nc2ccccc2)C1 (stereo not drawn),0,-,-,-,-,-
CC1(C)N=C(N)N=C(N)N1c1cccc(C(=O)O)c1,0,0,0,0,0,0
CC(C(=O)Nc1ccc(S(=O)(=O)N2CCCC2)cc1)N1CCN(c2ccccc2O)CC1 (stereo not drawn),0,0,0,0,23.1µM,?

# Compound activity from PubChem.
